{"source": "PubChem BioAssay AID1645838", "about": "(ICCB-Longwood Screening Facility, Harvard Medical School, 2021)", "assay": "supercomplex reporter luminescence per Hoechst cell count – Hoechst nuclei count (AID 1645838);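 on all read-outs here: control cybrid cells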;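 on z-score: higher means more mitochondrial supercomplex formation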", "settings": "Cells, luminescence/Hoechst cell count ratio; for z-score: stronger effect = higher value; for cell count: measured here: cell number, Hoechst nuclei count; for outcome: library stock 10 mM", "key": {"[1]": {"settings": "library stock concentration (final well concentration not given) 80 uM"}, "[2]": {"settings": "library stock concentration (final well concentration not given) 400 uM"}, "[3]": {"settings": "library stock concentration (final well concentration not given) 2 mM"}, "[4]": {"settings": "library stock concentration (final well concentration not given) 10 mM"}, "[5]": {"settings": "library stock concentration (final well concentration not given) 46 uM"}, "[6]": {"settings": "library stock concentration (final well concentration not given) 278 uM"}, "[7]": {"settings": "library stock concentration (final well concentration not given) 1.67 mM"}}, "note": "Screen size: about 2,000 compounds; about 100 (5%) were called active. No stated cut-off is given here; in the data, active means z-score above about 2; inactive means the rest. This excerpt belongs to a sample that is enriched for actives.", "data": [{"smiles": "O=C(Nc1ccc(N2CCOCC2)cc1)c1n[nH]c2ccccc12", "values": [{"measurement": "z-score", "setting": "[1]", "value": "0.294 (inactive)"}, {"measurement": "z-score", "setting": "[2]", "value": "0.396 (inactive)"}, {"measurement": "z-score", "setting": "[3]", "value": "-0.44 (inactive)"}, {"measurement": "z-score", "setting": "[4]", "value": "0.0641 (inactive)"}, {"measurement": "cell count", "setting": "[1]", "value": 5020}, {"measurement": "cell count", "setting": "[2]", "value": 4770}, {"measurement": "cell count", "setting": "[3]", "value": 4900}, {"measurement": "cell count", "setting": "[4]", "value": 4350}]}, {"smiles": "CCCCC[C@H](O)/C=C/[C@H]1C(=O)C[C@H](O)[C@@H]1CCCCCCCO", "values": [{"measurement": "z-score", "value": "0.644 (inactive)"}, {"measurement": "cell count", "value": 4950}]}, {"smiles": "O=C(Nc1cccc(Nc2ncc(Br)c(NCCc3cnc[nH]3)n2)c1)N1CCCC1", "values": [{"measurement": "outcome", "value": "inactive; censored for cell count"}, {"measurement": "z-score", "setting": "[5]", "value": "-0.139 (inactive)"}, {"measurement": "z-score", "setting": "[1]", "value": "-0.647 (inactive)"}, {"measurement": "z-score", "setting": "[6]", "value": "0.0145 (inactive)"}, {"measurement": "z-score", "setting": "[2]", "value": "-0.129 (inactive)"}, {"measurement": "z-score", "setting": "[7]", "value": "3.24 (active)"}, {"measurement": "z-score", "setting": "[3]", "value": "0.129 (inactive)"}, {"measurement": "cell count", "setting": "[5]", "value": 5940}, {"measurement": "cell count", "setting": "[1]", "value": 4860}, {"measurement": "cell count", "setting": "[6]", "value": 6000}, {"measurement": "cell count", "setting": "[2]", "value": 4520}, {"measurement": "cell count", "setting": "[7]", "value": 2060}, {"measurement": "cell count", "setting": "[3]", "value": 3760}]}, {"smiles": "O=C(O)CCC/C=C\\CC1C(=O)C[C@@H](O)[C@@H]1/C=C/[C@@H](O)COc1ccccc1", "note": "(some centres undefined)", "values": [{"measurement": "z-score", "value": "0.988 (inactive)"}, {"measurement": "cell count", "value": 5150}]}, {"smiles": "CCN(CC)C(=O)CCC/C=C\\C[C@@H]1[C@@H](/C=C/[C@@H](O)CCc2ccccc2)[C@H](O)C[C@@H]1O", "values": [{"measurement": "z-score", "value": "0.309 (inactive)"}, {"measurement": "cell count", "value": 5000}]}, {"smiles": "CCCCCCCC/C=C\\CCCCCCCCCCCC(N)=O", "values": [{"measurement": "z-score", "value": "-0.128 (inactive)"}, {"measurement": "cell count", "value": 5640}]}, {"smiles": "CCCCCCCCCCCCCCCCCC(=O)NCCO", "values": [{"measurement": "z-score", "value": "-0.675 (inactive)"}, {"measurement": "cell count", "value": 6070}]}, {"smiles": "O=C(C(=O)c1ccc(Cl)cc1)c1ccc(Cl)cc1", "values": [{"measurement": "z-score", "setting": "[5]", "value": "0.501 (inactive)"}, {"measurement": "z-score", "setting": "[6]", "value": "0.0434 (inactive)"}, {"measurement": "z-score", "setting": "[7]", "value": "0.0353 (inactive)"}, {"measurement": "z-score", "setting": "[4]", "value": "-0.186 (inactive)"}, {"measurement": "cell count", "setting": "[5]", "value": 6500}, {"measurement": "cell count", "setting": "[6]", "value": 6290}, {"measurement": "cell count", "setting": "[7]", "value": 6800}, {"measurement": "cell count", "setting": "[4]", "value": 6380}]}, {"smiles": "NC(=NCC[C@H](N)C(=O)O)NO", "values": [{"measurement": "z-score", "value": "-0.121 (inactive)"}, {"measurement": "cell count", "value": 4620}]}, {"smiles": "CCN(CC)c1ccc(C=NNC(=O)c2ccc(O)cc2)cc1", "values": [{"measurement": "z-score", "setting": "[5]", "value": "-0.275 (inactive)"}, {"measurement": "z-score", "setting": "[6]", "value": "-0.201 (inactive)"}, {"measurement": "z-score", "setting": "[7]", "value": "-0.4 (inactive)"}, {"measurement": "z-score", "setting": "[4]", "value": "2.2 (active)"}, {"measurement": "cell count", "setting": "[5]", "value": 6830}, {"measurement": "cell count", "setting": "[6]", "value": 6590}, {"measurement": "cell count", "setting": "[7]", "value": 6690}, {"measurement": "cell count", "setting": "[4]", "value": 3360}]}, {"smiles": "CCC(=C(CC)c1ccc(O)cc1)c1ccc(O)cc1", "values": [{"measurement": "z-score", "setting": "[1]", "value": "0.303 (inactive)"}, {"measurement": "z-score", "setting": "[2]", "value": "0.161 (inactive)"}, {"measurement": "z-score", "setting": "[3]", "value": "-0.198 (inactive)"}, {"measurement": "z-score", "setting": "[4]", "value": "-1.11 (inactive)"}, {"measurement": "cell count", "setting": "[1]", "value": 5780}, {"measurement": "cell count", "setting": "[2]", "value": 5910}, {"measurement": "cell count", "setting": "[3]", "value": 5930}, {"measurement": "cell count", "setting": "[4]", "value": 5450}]}, {"smiles": "CCCCC/C=C\\C/C=C\\C/C=C\\C/C=C\\CCCCNC(=O)c1ccc(O)cc1", "values": [{"measurement": "z-score", "value": "-0.229 (inactive)"}, {"measurement": "cell count", "value": 5700}]}, {"smiles": "CC(OC1OCCN(Cc2n[nH]c(=O)[nH]2)C1c1ccc(F)cc1)c1cc(C(F)(F)F)cc(C(F)(F)F)c1", "note": "(centres undefined)", "values": [{"measurement": "z-score", "setting": "[1]", "value": "-0.483 (inactive)"}, {"measurement": "z-score", "setting": "[2]", "value": "-0.157 (inactive)"}, {"measurement": "z-score", "setting": "[3]", "value": "-0.324 (inactive)"}, {"measurement": "z-score", "setting": "[4]", "value": "1.44 (inactive)"}, {"measurement": "cell count", "setting": "[1]", "value": 5120}, {"measurement": "cell count", "setting": "[2]", "value": 5200}, {"measurement": "cell count", "setting": "[3]", "value": 4790}, {"measurement": "cell count", "setting": "[4]", "value": 2820}]}, {"smiles": "CCCCCCCC/C=C\\CCCCCCCC(=O)N[C@@H](CO)C(=O)O", "values": [{"measurement": "z-score", "value": "0.0618 (inactive)"}, {"measurement": "cell count", "value": 5160}]}, {"smiles": "NCC(=O)Nc1ccc(-n2nc(C(F)(F)F)cc2-c2ccc3c(ccc4ccccc43)c2)cc1", "values": [{"measurement": "outcome", "value": "inactive; censored for cell count"}, {"measurement": "z-score", "setting": "[1]", "value": "-0.354 (inactive)"}, {"measurement": "z-score", "setting": "[2]", "value": "-0.201 (inactive)"}, {"measurement": "z-score", "setting": "[3]", "value": "4.63 (active)"}, {"measurement": "cell count", "setting": "[1]", "value": 6120}, {"measurement": "cell count", "setting": "[2]", "value": 5230}, {"measurement": "cell count", "setting": "[3]", "value": 2710}]}, {"smiles": "Cc1nnsc1C(=O)Nc1ccc(-n2nc(C(F)(F)F)cc2C(F)(F)F)cc1", "values": [{"measurement": "z-score", "value": "0.284 (inactive)"}, {"measurement": "cell count", "value": 4970}]}, {"smiles": "CCCCCCCCCCCCCCC(=O)NCCO", "values": [{"measurement": "z-score", "setting": "[5]", "value": "-0.0121 (inactive)"}, {"measurement": "z-score", "setting": "[6]", "value": "0.19 (inactive)"}, {"measurement": "z-score", "setting": "[7]", "value": "-0.219 (inactive)"}, {"measurement": "z-score", "setting": "[4]", "value": "0.291 (inactive)"}, {"measurement": "cell count", "setting": "[5]", "value": 6780}, {"measurement": "cell count", "setting": "[6]", "value": 6410}, {"measurement": "cell count", "setting": "[7]", "value": 7210}, {"measurement": "cell count", "setting": "[4]", "value": 6620}]}, {"smiles": "CC(=O)c1cccc(NC(=O)CN2CCc3cc4c(cc3C2)OCCCO4)c1", "values": [{"measurement": "z-score", "setting": "[1]", "value": "0.0242 (inactive)"}, {"measurement": "z-score", "setting": "[2]", "value": "0.451 (inactive)"}, {"measurement": "z-score", "setting": "[3]", "value": "-0.169 (inactive)"}, {"measurement": "z-score", "setting": "[4]", "value": "0.0588 (inactive)"}, {"measurement": "cell count", "setting": "[1]", "value": 4960}, {"measurement": "cell count", "setting": "[2]", "value": 4830}, {"measurement": "cell count", "setting": "[3]", "value": 4760}, {"measurement": "cell count", "setting": "[4]", "value": 4740}]}, {"smiles": "COc1cc2nc(N3CCCN(C)CC3)nc(NC3CCN(Cc4ccccc4)CC3)c2cc1OC", "values": [{"measurement": "z-score", "value": "-0.382 (inactive)"}, {"measurement": "z-score", "setting": "[5]", "value": "-0.481 (inactive)"}, {"measurement": "z-score", "setting": "[6]", "value": "-0.471 (inactive)"}, {"measurement": "z-score", "setting": "[7]", "value": "0.298 (inactive)"}, {"measurement": "z-score", "setting": "[4]", "value": "10.9 (active)"}, {"measurement": "cell count", "value": 5260}, {"measurement": "cell count", "setting": "[5]", "value": 6510}, {"measurement": "cell count", "setting": "[6]", "value": 6560}, {"measurement": "cell count", "setting": "[7]", "value": 5890}, {"measurement": "cell count", "setting": "[4]", "value": 2180}]}, {"smiles": "COc1cc2c(NC3CCN(C(C)C)CC3)nc(C3CCCCC3)nc2cc1OCCCN1CCCC1", "values": [{"measurement": "z-score", "setting": "[5]", "value": "-0.551 (inactive)"}, {"measurement": "z-score", "setting": "[6]", "value": "-0.34 (inactive)"}, {"measurement": "z-score", "setting": "[7]", "value": "-0.454 (inactive)"}, {"measurement": "z-score", "setting": "[4]", "value": "0.796 (inactive)"}, {"measurement": "cell count", "setting": "[5]", "value": 6710}, {"measurement": "cell count", "setting": "[6]", "value": 5680}, {"measurement": "cell count", "setting": "[7]", "value": 6450}, {"measurement": "cell count", "setting": "[4]", "value": 1730}]}, {"smiles": "COc1cc2c(NC3CCN(CC4CCCCC4)CC3)nc(N3CCCN(C(C)C)CC3)nc2cc1OCCCN1CCCCC1", "values": [{"measurement": "outcome", "value": "inactive; censored for cell count"}, {"measurement": "z-score", "setting": "[1]", "value": "-0.365 (inactive)"}, {"measurement": "z-score", "setting": "[2]", "value": "-0.622 (inactive)"}, {"measurement": "z-score", "setting": "[3]", "value": "0.193 (inactive)"}, {"measurement": "cell count", "setting": "[1]", "value": 6230}, {"measurement": "cell count", "setting": "[2]", "value": 6560}, {"measurement": "cell count", "setting": "[3]", "value": 4370}]}, {"smiles": "CCCCCC(=O)CC[C@H]1C(=O)C=C[C@@H]1C/C=C\\CCCC(=O)O", "values": [{"measurement": "z-score", "value": "1.09 (inactive)"}, {"measurement": "cell count", "value": 5090}]}, {"smiles": "CC(C)(C)OC(=O)N1CCC(OC2CCNCC2)CC1", "values": [{"measurement": "z-score", "setting": "[1]", "value": "0.0198 (inactive)"}, {"measurement": "z-score", "setting": "[2]", "value": "0.196 (inactive)"}, {"measurement": "z-score", "setting": "[3]", "value": "0.447 (inactive)"}, {"measurement": "z-score", "setting": "[4]", "value": "0.428 (inactive)"}, {"measurement": "cell count", "setting": "[1]", "value": 4690}, {"measurement": "cell count", "setting": "[2]", "value": 4710}, {"measurement": "cell count", "setting": "[3]", "value": 4640}, {"measurement": "cell count", "setting": "[4]", "value": 4420}]}]}
